Laboratory results reported in PubChem BioAssay.
Entries with a potency or affinity are not part of this list. Records with an inconclusive call do not appear. Activity calls are given as the source filed them.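 The calls were made as follows, unless noted: active = a fitted half-maximal concentration no higher than twice the top valid tested dose, with signal falling as cells die; inconclusive = flat curve between -70% and -30%, or poor fit; inactive = the rest, including signal rising instead of falling.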

What was measured:
[1] = Cryptococcus neoformans growth inhibition, dose response, Alamar Blue, cherry-picks (AID 686998;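 active = falling signal with fitted half-maximal potency no higher than twice the top valid tested dose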)
[2] = inducers of Cryptococcus neoformans cell lysis, dose response, AK release luminescence, cherry-picks (AID 687000;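 active = fitted dose curve reaches 40% lysis signal rise at or below the highest valid concentration tested for that sample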;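 also: luminescent detection of adenylate kinase leaking from lysed yeast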)
[3] = HepG2 cell cytotoxicity, dose response, cytotoxicity control, cherry-picks, set 2 (AID 687002;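 active = a dose-response fit showing signal loss, with half-maximal concentration no higher than twice the top tested dose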)
[4] = HeLa cell cytotoxicity, dose response, cytotoxicity control, ATP luminescence, cherry-pick samples (AID 687004)

Measured: outcome

C[C@@H]1CN([C@@H](C)CO)C(=O)CCCn2cc(nn2)CO[C@@H]1CN(C)C(=O)NC1CCCC1
inactive: all assays above

O=C(C[C@@H]1C[C@@H]2c3cc(NC(=O)C4CCC4)ccc3O[C@@H]2[C@H](CO)O1)NCc1cccc(F)c1
inactive: all assays above

CN1CCc2c(sc(N)c2C(=O)c2ccc(Cl)cc2)C1
inactive: all assays above

C[C@@H]1CN([C@H](C)CO)C(=O)c2c(c3ccccc3n2C)-c2ccccc2CO[C@H]1CN(C)S(=O)(=O)c1cccs1
inactive: all assays above

C=CCNC(=O)CN(c1ccc(F)cc1)S(=O)(=O)c1ccc(OC)cc1
inactive: all assays above

CCC(=O)N(C)C[C@H]1Oc2cc(C#CC(C)(C)O)ccc2S(=O)(=O)N([C@@H](C)CO)C[C@@H]1C
inactive: all assays above

C[C@@H]1CN([C@H](C)CO)C(=O)c2cc(C#CC(C)(C)O)cnc2O[C@@H]1CN(C)Cc1cncnc1
inactive: all assays above

C/C=C/c1ccc2c(c1)O[C@H](CN(C)S(=O)(=O)c1ccccc1)[C@H](C)CN([C@@H](C)CO)S2(=O)=O
inactive: all assays above

C[C@H]1CCCCO[C@H](CN(C)C(=O)c2ccncc2)[C@@H](C)CN([C@@H](C)CO)C(=O)c2cc(NC(=O)Cc3ccccc3)ccc2O1
inactive: all assays above

O=C(C[C@H]1CC[C@@H]2[C@H](COC[C@@H](O)CN2Cc2cccc(C(F)(F)F)c2)O1)NCc1ccc(Cl)cc1
inactive: all assays above

C[C@@H]1CN([C@@H](C)CO)C(=O)c2cc(C3=CCCCC3)cnc2O[C@H]1CN(C)C(=O)Cc1cccnc1
inactive: all assays above

CCS(=O)(=O)N1CCCCN2[C@H](C1)[C@@H](c1ccc(-c3ccc(C#N)cc3)cc1)[C@@H]2CO
inactive: all assays above
